Screening data as filed in PubChem BioAssay.
D1 PAM = human D1 dopamine receptor positive modulation; P21728; HEK293 TREx D1 cells, calcium flux, dopamine EC20 potentiation; potentiation, % at 10 µM; 360,000 tested, 0.036% active; in the data active = potentiation above about 30%; also: 0% is about no effect
D3 ag = agonists of human D3 dopamine receptor | D3R DiscoveRx beta-arrestin cells, luminescence, 90 min | max activation, % | 410,000 tested, 0.58% active; in the data active = max activation above about 30%; also: 0% is about no effect
Target sequence (P35462 whole entry, looked up): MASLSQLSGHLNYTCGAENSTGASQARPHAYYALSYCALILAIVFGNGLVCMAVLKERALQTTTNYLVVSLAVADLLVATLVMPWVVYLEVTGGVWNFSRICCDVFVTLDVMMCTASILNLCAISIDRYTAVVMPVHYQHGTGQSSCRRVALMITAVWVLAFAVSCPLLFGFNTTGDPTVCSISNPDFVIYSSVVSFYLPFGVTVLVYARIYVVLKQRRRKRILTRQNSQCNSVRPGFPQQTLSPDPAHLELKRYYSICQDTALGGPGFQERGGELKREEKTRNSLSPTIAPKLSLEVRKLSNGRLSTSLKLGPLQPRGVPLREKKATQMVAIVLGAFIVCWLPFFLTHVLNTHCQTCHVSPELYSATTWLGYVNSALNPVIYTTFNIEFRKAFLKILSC
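Agonist mode: compounds and dopamine controls were applied to plated cells for 90 min at 37 degrees C after an overnight attachment at 1500 cells/well. Luminescent read-out followed 30 - 60 minutes at room temperature with DiscoveRx detection reagent.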
D1 ag = human D1 receptor agonism; activation, % at 2 µM; 360,000 tested, 1% active; HEK293 T-REx D1 cells, calcium flux, agonist mode; AID 504660; P21728; in the data active = activation above about 30%; also: 0% is about no effect
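Agonism was scored from calcium flux recorded over 180 s (1 read/s) after pintool compound addition, following a 10-cycle baseline. Cells were inducible force-coupled HEK293 TREx D1, plated overnight at 30 C and loaded with no-wash calcium dye.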
D3 antag = antagonists of human D3 dopamine receptor | D3R cells, DiscoveRx beta-arrestin luminescence, antagonist mode; hits give low values | max response, negative = inhibition, % | 360,000 tested, 2.5% active; in the data active = max response below about -50%; inconclusive = no clear call, values can overlap the other calls; also: % is scaled to controls: 0 for no effect and ±100 for the full control effect
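Cells expressing the human receptor were seeded at 1500 cells/well, incubated overnight at 37 degrees C in 5% CO2, then exposed to library compounds with dopamine controls for 90 minutes at 37 degrees C before luminescent detection.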
D1 antag = blocks dopamine activation of the human D1 receptor | P21728 | HEK293 TREx D1 cells, calcium flux, dopamine EC80; hits give low values | activity change, negative = inhibition, % at 10 µM | 360,000 tested, 3.2% active; in the data active = activity change below about -30%; also: % is scaled to controls: 0 for no effect and ±100 for the full control effect
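Inducible Hek293 Trex D1 cells (tetracycline, overnight, 30 C). Calcium dye 30–90 min RT. Antagonist mode: EC80 dopamine added after 180 s compound read.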
Active calls of the source: *; u = inconclusive; x = no result shown; ! = a repeat was not active. Rows were chosen to be rich in hits. Some 6% of all compounds tested hit in one or more screens of this group.

SMILES	D1 PAM	D3 ag	D1 ag	D3 antag	D1 antag
CC(=O)N1CCN(C(=S)NC(=O)c2ccc(S(=O)(=O)N3CCOCC3)cc2)CC1	-7	3	3	52	-31*
COc1ccc(Br)cc1/C=N/Nc1cccc(C(=O)O)c1	3	-3	2	10	2
CCCCc1ccc(C2C(C#N)=C(N)SC(N)=C2C#N)s1	-9	x	63*	x	-67*
CC(C)c1ccc(/C=C/C(=O)Nc2nc3ccc([N+](=O)[O-])cc3s2)cc1	-4	0	-1	10	6
COCCC1CCCCN1C(=O)c1cc(COc2ccc(-n3cncn3)cc2)on1 (configuration not stated)	-9	1	18	4	-64*
Cn1c(SCc2nc3ccccc3c(=O)[nH]2)nc2ccccc21	9	-2	1	-17	-3
CCOC(=O)N1CCC(Nc2c(-c3ccc(C)cc3)c(=O)c2=O)CC1	-3	-4	10	10	-23
CCC1CCCCN1S(=O)(=O)c1ccc(C(=O)Nc2nnc(C3CC3)o2)cc1 (configuration not stated)	0	2	1	13	-17
O=C(CCc1nc(-c2ccccc2F)no1)Nc1cccc(C(F)(F)F)c1	-3	-6	32*	x	-29
COc1ccc(NC(=O)c2cc(-c3ccc(F)cc3C)n[nH]2)cc1OC	x	-4	x	-1	x
COc1cccc(COC(=O)C2CCN(S(=O)(=O)c3ccc(F)cc3)CC2)c1OC	-6	3	31*	-14	-9
O=C(Cn1c(SCCOc2ccccc2Cl)nc2ccccc21)N1CCOCC1	-2	4	4	x	7
Cc1ccc(-c2cc(C(=O)NCCc3ccccc3)c3ccccc3n2)cc1C	-2	7	2	x	-31*
CCN(c1ccc(C)cc1)S(=O)(=O)c1nnc(NC(=O)C2CCCCC2)s1	-6	-8	22	x	1
O=C(NCc1ccc(OC(F)(F)F)cc1)c1cccc2c1C(=O)c1ccc(N3CCCCC3)cc1S2(=O)=O	x	23	x	45	x
CCOC(=O)CNC(=O)c1cc2c(=O)n(CC)c3ccccc3c2s1	1	-7	-1	x	3
O=C(CSc1n[nH]c(-c2cccs2)n1)N1CCN(S(=O)(=O)c2ccc3ccccc3c2)CC1	-5	-2	3	-70*	-8
CC1CCN(CC(O)COCCC23CC4CC(CC(C4)C2)C3)CC1 (configuration not stated)	1	-21	18	-57*	-4
COCCCNC(=O)c1oc2c(c1C)-c1nn(Cc3cccc(Cl)c3)cc1CC2	0	-12	0	x	5
C=CCc1cccc2cc(C(=O)Nc3cccc(Cl)c3)c(=O)oc12	-2	4	-1	x	9
Cc1ccc(S(=O)(=O)Nc2ccccc2-c2ccccc2NS(=O)(=O)c2ccc(C)cc2)cc1	-5	7	2	21	-2
Cc1ccc(S(=O)(=O)/N=C2\C(=O)c3ccccc3C([O-])=C2n2cc[n+](CCC(C)C)c2)cc1	1	12	1	-76*	19
O=C(NC1CC2CCCC(C1)N2Cc1ccccc1)c1cccc(Cl)c1 (configuration not stated)	-9	-11	-1	-76*	-12
COc1cc(NS(=O)(=O)c2ccc(NC(=O)c3cccc(F)c3)cc2)nc(OC)n1	2	-24	1	x	-17
CC(=O)Nc1ccc(C(=O)Nc2ccc3c(c2)OCO3)cc1	-1	8	3	-19	-31*
SMILES	D1 PAM	D3 ag	D1 ag	D3 antag	D1 antag
S=C(NCc1ccncc1)Nc1ccc(Cl)c(Cl)c1	-12	0	23	1	-36*
Cc1ccc(OCCCn2ccnc2)c(Br)c1	-7	2	5	-2	-68*
CCCc1ccc(S(=O)(=O)N2CCC(Oc3ccc(-n4cnnn4)cc3)CC2)cc1	0	-6	6	x	-7
NC1=CC(=O)c2cccc3cccc1c23	-2	x	0	x	-11
CCCC(=O)NC(c1cccs1)c1cc([N+](=O)[O-])c2cccnc2c1O (configuration not stated)	-9	-18	5	u	-17
Cc1ccc(/C=C/C(=O)NCCCc2ccccc2)cc1	-8	0	22	10	-40*
COc1ccccc1NC(=O)CN(C)S(=O)(=O)c1ccc2c(c1)c(=O)n(C)c(=O)n2C	-1	1	0	x	4
C=Cc1c(C)c2cc3[nH]c(cc4nc(cc5nc(cc1[nH]2)C(C)=C5CCC(=O)O)C(CCC(=O)O)=C4C)c(C)c3C=C	-7	36*!	-1	4	18
Cc1cc(C)c2c(=O)n(CC(=O)NCCCN3CCN(c4ccccc4F)CC3)sc2n1	-5	8	1	-70*	-13
Cc1ccc2c(c1)[C@@H]1CN(C)CC[C@@H]1N2S(=O)(=O)c1ccc([N+](=O)[O-])cc1	-1	-14	60*	-107*	-1
CC(NC(=O)C12CC3CC(CC(C3)C1)C2)c1ccc(F)cc1 (configuration not stated)	9	-22	-3	-11	-51*
CCOC(=O)C(C)NC(=O)c1c2c(nc3ccccc13)C(=O)N(C1CCCCC1)C2 (configuration not stated)	0	-12	0	x	5
Cc1ccc(-c2c(CN3CCN(c4cccc(C)c4)C(C)C3)csc2C)cc1 (configuration not stated)	2	-4	1	x	-23
COC(=O)c1cc(O)cc(OC)c1Oc1cc(C)cc(O)c1C(=O)O	-5	1	1	u	9
Cc1c(Cl)cccc1NC(=S)NN	2	2	0	-6	6
COC(=O)c1cc2sc(C)cc2n1Cc1nc(-c2cccc(Br)c2)oc1C	-3	7	0	x	10
CN(C)S(=O)(=O)c1ccc(S(=O)(=O)N2CCN(CCC#N)CC2)cc1	-4	-8	-1	0	-33*
COc1ccc(OCCN2CCN(C(=O)c3ccc(OC(F)F)c(OC)c3)CC2)cc1	0	123*	7	14	-20
Clc1ccccc1C1Nc2cccc3cccc(c23)N1	-2	0	-2	-19	29
O=C(NCc1ccc2c(c1)OCO2)c1ccc(NC(=O)C2CCCO2)cc1 (configuration not stated)	2	-12	-2	u	-12
O=C(NCCCN1CCCC1=O)c1ccc2c(c1)NC(=O)c1ccccc1S2	x	-1	1	13	-32*
O=C1/C(=C\c2c(NCCOCCO)nc3ccccn3c2=O)SC(=S)N1Cc1ccco1	-3	6	138*	4	7
CCCS(=O)(=O)c1nc(S(=O)(=O)c2ccc(C)cc2)c(N2CCN(C)CC2)s1	-2	-17	-1	-61*	-9
c1coc(C2Nc3cccc4cccc(c34)N2)c1	-3	x	0	x	-7
CCOc1ccccc1CNC(=O)CCn1ccc2cc(S(=O)(=O)N3CCC(C)CC3)ccc21	1	-9	1	x	2
CCS(=O)(=O)N1CCc2cc(C(=O)Nc3cc(OC)c(Cl)cc3OC)ccc21	-4	1	-2	x	12
CN=c1sc(C(=O)Nc2cccc(Cl)c2)cc(=O)n1C	-6	-8	6	-51*	-3
CCn1ncc(C2=NOC(C(=O)NCc3ccccc3)C2)c1C (configuration not stated)	-10	0	6	13	-8
Cc1cccnc1NCc1ccc(O)c2ncccc12	1	-19	4	-51*	4
